# An excerpt weighted towards active compounds, which were near 1.2% of everything screened.
# IDH1 R132H inh – qHTS for Inhibitors of mutant isocitrate dehydrogenase 1 (IDH1): qHTS | Isocitrate dehydrogenase [NADP] cytoplasmic (Homo sapiens), O75874 | IDH1-R132H enzyme, NADPH consumption, diaphorase/resazurin fluorescence | Potency, µM (highest dose often 76.6 µM), for inactives: at the top dose activity change, negative = inhibition, hits mostly inhibitors | 0.093% of 390,000 active | AID 602179, 2012; further: potency means the concentration at half of the fitted maximal effect; on the % scale 0 is the no-effect control and ±100 the full control effect; nearly all actives have a fitted effect of over 65% in size
#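 IDH1-R132H (0.5 ug/mL dispensed) in pH 7.5 Tris buffer was preincubated 30 min with compound, then given a substrate mix of 0.016 mM NADPH and 2 mM alpha-KG for 80 min at room temperature; remaining NADPH was read by diaphorase/resazurin fluorescence.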
# S-ASM inh – Inhibitors of Secretory Acid Sphingomyelinase (S-ASM): qHTS | Sphingomyelin phosphodiesterase (Homo sapiens), P17405 | placental ASM, HMU-PC fluorogenic substrate, 60 min | Potency, µM (top dose mostly 57.5 µM), for inactives: at the highest dose activity change, negative = inhibition, usual class: inhibitors | 0.006% of 340,000 active | AID 504937, 2011; further: potency means the concentration at half of the fitted maximal effect
#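 Human placenta-derived ASM enzyme was preincubated with compound for 10 minutes at room temperature, then given fluorogenic substrate HMU-PC0 (9 uM final) for 60 minutes at 37 °C; a pH 10 stop preceded fluorescence reading at Ex 386/Em 447 nm.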
# KCNH2 3.1 inh – qHTS for Inhibitors of KCHN2 3.1: Mutant qHTS | U2OS KCNH2 3.1, thallium flux FluxOr; stronger effect = lower value | AID 720553, 2013 | 0.95% of 340,000 active | Potassium voltage-gated channel subfamily H member 2, brain isoform KCNH2 3.1 (human) | activity change, % (tested at about 1.8 µM);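 active means maximum activity change below -70%; inconclusive means maximum activity change from -70% to -50%; inactive means maximum activity change above -50%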;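 further: thallium influx rate constant from kinetic fluorescence after stimulation buffer; on the % scale 0 is the no-effect control and ±100 the full control effect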
#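 Thallium flux read-out: FluxOr dye with Red40 quencher in HBSS/HEPES, 45 min at RT. Rate constants from kinetic reads were normalized to positive and negative DMSO controls. Cells: U2OS virally expressing the 3.1 isoform.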
# KCNH2 WT inh – qHTS for Inhibitors of KCHN2 3.1: Wildtype qHTS; U2OS, BacMam KCNH2, thallium flux FluxOr; stronger effect = lower value; Voltage-gated inwardly rectifying potassium channel KCNH2 (Homo sapiens), Q12809; activity change, % at 1.84 µM; 0.37% of 340,000 active;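 active means maximum activity change below -70%; inconclusive means maximum activity change between -70% and -50%; inactive means maximum activity change above -50%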; further: on the % scale 0 is the no-effect control and ±100 the full control effect
# Target sequence (Q12809 whole entry, looked up): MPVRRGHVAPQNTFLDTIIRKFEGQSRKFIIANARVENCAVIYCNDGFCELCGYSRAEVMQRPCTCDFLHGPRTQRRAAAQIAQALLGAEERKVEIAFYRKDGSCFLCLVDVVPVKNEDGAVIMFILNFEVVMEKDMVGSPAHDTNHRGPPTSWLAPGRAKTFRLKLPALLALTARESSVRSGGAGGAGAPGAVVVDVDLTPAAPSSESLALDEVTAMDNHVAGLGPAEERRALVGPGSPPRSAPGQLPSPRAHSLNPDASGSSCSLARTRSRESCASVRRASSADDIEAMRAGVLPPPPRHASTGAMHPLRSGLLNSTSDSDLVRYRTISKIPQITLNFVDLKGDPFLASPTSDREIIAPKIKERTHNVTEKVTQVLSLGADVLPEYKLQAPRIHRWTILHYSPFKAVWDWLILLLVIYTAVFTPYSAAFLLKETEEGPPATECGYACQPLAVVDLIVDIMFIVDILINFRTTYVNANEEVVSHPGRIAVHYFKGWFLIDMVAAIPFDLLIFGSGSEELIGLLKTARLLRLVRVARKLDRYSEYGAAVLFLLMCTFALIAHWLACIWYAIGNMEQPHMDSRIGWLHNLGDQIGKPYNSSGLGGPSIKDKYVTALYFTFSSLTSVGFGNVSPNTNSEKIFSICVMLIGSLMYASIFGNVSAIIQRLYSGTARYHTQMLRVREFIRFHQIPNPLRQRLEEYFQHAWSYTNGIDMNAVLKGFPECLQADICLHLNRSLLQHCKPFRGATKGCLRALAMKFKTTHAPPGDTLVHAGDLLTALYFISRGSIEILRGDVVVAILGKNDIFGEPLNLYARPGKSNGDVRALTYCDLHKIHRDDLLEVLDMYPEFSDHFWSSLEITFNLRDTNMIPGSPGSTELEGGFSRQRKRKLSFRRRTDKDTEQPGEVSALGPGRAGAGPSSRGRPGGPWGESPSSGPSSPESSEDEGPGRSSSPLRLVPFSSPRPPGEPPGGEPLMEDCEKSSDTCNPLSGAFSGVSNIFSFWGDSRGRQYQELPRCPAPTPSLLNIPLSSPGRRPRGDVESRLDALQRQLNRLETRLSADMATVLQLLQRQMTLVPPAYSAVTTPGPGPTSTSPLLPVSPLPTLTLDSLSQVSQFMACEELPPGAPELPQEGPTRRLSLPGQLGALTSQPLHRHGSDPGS
#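 U2OS cells were transduced with wild-type KCNH2 virus (2.03 x 10^8 / mL) for 4 h at room temperature, then cultured overnight at 37 C. Thallium flux was read with FluxOr dye. Rate constants were normalized to DMSO controls.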
# Apoferritin bind – qHTS Assay for Identification of Novel General Anesthetics; Potency, µM (doses to about 77.5 µM), inactives show top-dose activity change, negative = displacement, usual class: inhibitors; AID 485281, 2010; apoferritin/1-aminoanthracene competitive binding, fluorescence; 0.074% of 350,000 active; further: potency means the concentration at half of the fitted maximal effect; on the % scale 0 is the no-effect control and ±100 the full control effect; nearly all actives have a fitted effect of over 20% in size
#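 Horse-spleen apoferritin (10 uM) was mixed with 50% saturated 1-aminoanthracene in PBS, exposed to compounds for 10 min at room temperature, and read for fluorescence (ex 380 nm, em 535 nm). Competitive displacement was fitted with a four-parameter Hill equation.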
# Starred values were filed as active, the others as inactive; i = inactive; ? = inconclusive; · = not tested or not shown; + = active, no number; ! = a repeat was not active; [ ] = another dose, or the depositor's remark. Unless noted, the call rests on the fitted dose curve; in most records, active means well fitted inhibition curve with a large enough effect; inconclusive means small, poorly fitted or top-dose-only effect; inactive means no such curve, though single readings can be large or run the other way.
SMILES,IDH1 R132H inh,S-ASM inh,KCNH2 3.1 inh,KCNH2 WT inh,Apoferritin bind
OC(COC(c1ccc(Cl)cc1)c1ccc(Cl)cc1)CN1CCN(c2ccccn2)CC1 (centres undefined),2%,-13%,-99*,+,-9%
COc1ccc(C(CCNCc2ccc(F)cc2)c2ccc(F)cc2)cc1 (centres undefined),1%,-1%,-6,?,-5%
CCOC(=O)N1CCc2c(sc(NCc3sccc3C)c2C(=O)Nc2ccccc2OCC)C1,-14%,·,·,·,-10%
COc1ccc(C(=O)N/C(=C\c2ccco2)C(=O)NCCCn2ccnc2)cc1,15%,5%,-27,-13,-9%
COc1ccc(Cn2c(C(=O)O)c(CNCC(C)c3ccccc3)c3ccc(OC)cc32)cc1 (centres undefined),-5%,·,·,·,-9%
c1ccc2c(c1)OCCOCCOCCOCCO2,·,·,·,·,-8%
Cc1noc(/C=C/N(C)C)c1S(=O)(=O)N(C)Cc1ccc(F)cc1,-15%,-2%,-199*,-134*,-17%
CCc1cc(=O)[nH]c(SCc2cccc3ccccc23)n1,7%,-1%,-110*,2,-15%
C[C@H](O)[C@@H]1C(=O)N2CCc3c([nH]c4ccccc34)[C@@H]2C[C@@H]1N(C)C(=O)NC1CCCCC1,0%,·,-14,-114*,·
COc1ccc2ncc3c(-c4ccc(C)c(C)c4)nn(CC(=O)Nc4ccccc4)c3c2c1,-13%,·,·,·,-1%
CN(C)c1ccc(N=Nc2ccccc2C(=O)OCC(=O)N2CCCCCC2)cc1,3%,-24%,2,10,?
Cc1cccc(N2CCN(CC(O)COc3ccc(Cl)cc3)CC2)c1 (centres undefined),1%,-1%,-79*,4,29%
CCCCCCC(=O)NN1CCN(C)CC1,10%,3%,13,-257*,-5%
N#C/C(=C/c1ccc(Br)s1)C(=O)NCCc1c[nH]c2ccccc12,-2%,-24%,-7,-74*,-23%
c1ccc(Oc2ccc(-c3ccnc4nc(N5CCOCC5)nn34)cc2)cc1,0%,321%,-118*,-10,-10%
CCCCN(C)CCNC(=O)c1cc(=O)[nH]c2ccc(S(=O)(=O)N3CCCCCC3)cc12,3%,·,·,·,-2%
Cc1ccc2nc(-c3cccc(NC(=O)CSc4ccc(Cl)cc4)c3)oc2c1,·,·,·,·,-1%
Cc1ccc2scc(N3CCc4ccccc4C3)c(=O)c2c1,0%,·,·,·,?
CC(C)[C@@H](C(=O)NC1CCN(Cc2ccccc2)CC1)N1C(=O)N2CCc3c([nH]c4ccccc34)[C@@]2(C)C1=O,-11%,-9%,-87*,?,?
Cc1cccc(N2CCN(CC(O)COc3ccccc3)CC2)c1 (centres undefined),-1%,-1%,-2,42,·
CCOC(=O)COc1ccc(CC)cc1C(=O)c1ccn2nc(-c3ccccc3)cc2n1,?,·,·,·,-2%
CC[C@H](C)[C@H](NC(=O)[C@H](C)NC(=O)[C@H](Cc1cnc[nH]1)NC(=O)[C@@H]1CCCN1C(=O)CNC(=O)[C@H](CC(C)C)NC(=O)[C@H](CC(C)C)NC(=O)[C@H](Cc1ccc(O)cc1)NC(=O)CNC(=O)[C@H](C)NC(=O)[C@H](CO)NC(=O)[C@H](CC(N)=O)NC(=O)[C@H](CC(C)C)NC(=O)[C@@H](NC(=O)[C@H](Cc1c[nH]c2ccccc12)NC(=O)CN)[C@@H](C)O)C(=O)N[C@@H](CC(=O)O)C(=O)N[C@@H](CC(N)=O)C(=O)N[C@@H](Cc1cnc[nH]1)C(=O)N[C@@H](CCCNC(=N)N)C(=O)N[C@@H](CO)C(=O)N[C@@H](Cc1ccccc1)C(=O)N[C@@H](CO)C(=O)N[C@@H](CC(=O)O)C(=O)N[C@@H](CCCCN)C(=O)N[C@@H](Cc1cnc[nH]1)C(=O)NCC(=O)N[C@@H](CC(C)C)C(=O)N[C@H](C(N)=O)[C@@H](C)O,·,·,·,·,5%
COc1ccc2cc(CCNC(=O)c3cc4ccccc4o3)c(=O)[nH]c2c1,-15%,-13%,-4,-80*,-12%
CCN1CCC(n2nccc2NC(=O)c2ccccc2Cl)CC1,4%,6%,-1,21,·
Cc1cccc(C)c1NC(=S)N/N=C1\CC2CC=CC12 (centres undefined),-8%,-3%,-131*,7,-7%
SMILES,IDH1 R132H inh,S-ASM inh,KCNH2 3.1 inh,KCNH2 WT inh,Apoferritin bind
CC(=O)Nc1ccc(Oc2ccc([N+](=O)[O-])cc2Cl)cc1,5%,5%,-10,-3,16µM*
O=c1c(Cl)c(Nc2cccc(Cl)c2)cnn1-c1nc2ccccc2s1,5%,-11%,-106*,-10,-8%
Brc1ccc2ncnc(Nc3ccc(N4CCOCC4)cc3)c2c1,8%,-6%,-104*,2,-7%
Cn1cc(CNCCCn2ncc3ccccc32)c(-c2ccccc2F)n1,2%,3%,-97*,14,-10%
COc1ccc(C)cc1-n1nnc(S(=O)(=O)c2ccc(C)cc2)c1C,1%,·,·,·,54%
COc1ccc2cc(CNc3ccc(C)cc3)c(=O)n(CC(=O)Nc3cccc(C(F)(F)F)c3)c2c1,25%,·,·,·,-18%
Cn1nnnc1SCSc1nnnn1C,2%,1%,1,2,-4%
CN(C)c1ccc(C(CNS(=O)(=O)c2ccc(Br)cc2)N2CCOCC2)cc1 (centres undefined),18%,·,·,·,98%
Cc1cc(NC(=O)CCC(=O)N(C(C(=O)NC(C)(C)C)c2ccccc2Cl)C(C)(C)C)no1 (centres undefined),3%,-9%,-165*,8,-7%
CCC(C)Sc1ccc([C@@H]2[C@@H]3C(=O)N(CC)C(=O)[C@@H]3[C@]3(C(=O)OC)CCCCN23)cc1OC (some centres undefined),-32%,-6%,14,-5,·
CCc1ccc(CN2CCC(n3nccc3NC(=O)C3CCCC3)CC2)cc1,0%,-3%,-75*,-30,?
CCOc1cc(/C=C(\C#N)C(=O)Nc2cccc(C(=O)O)c2)ccc1OCc1ccccc1Cl,33µM*,1%,-22,-8,5%
O=S(=O)(c1ccccc1)c1nc(-c2ccc(Cl)cc2Cl)oc1N1CCCCCC1,-8%,·,·,·,7%
Cc1cccc(C)c1NC(=O)CN(C)S(=O)(=O)c1ccc(-c2ccc(=O)[nH]n2)s1,-2%,-3%,-177*,15,-15%
Cc1c(NC(=O)c2nc3ccccc3nc2N2CCCCC2)cccc1[N+](=O)[O-],-4%,·,·,·,-11%
CCC1C(=O)CC(c2ccc([N+](=O)[O-])cc2)NC1c1ccc([N+](=O)[O-])cc1 (centres undefined),0%,-7%,-79*,-14,-12%
CCc1nnc(SCC(=O)Nc2ccc3c(c2)OCO3)n1CC,6%,7%,·,-205*,-3%
O=C(Cc1ccccc1Nc1c(Cl)cccc1Cl)OCO/N=[N+](\[O-])N1CCCC1,·,·,·,·,48%
